Assay outcomes from PubChem.
ALDH1A1 inh: blocks purified human ALDH1A1 activity. P00352. Purified ALDH1A1, NADH fluorescence, propionaldehyde substrate. Potency, µM (top dose mostly 75.3 µM), most hits filed as inhibitors. 220,000 compounds, 7.3% hits. AID 1030
HPGD block: inhibitors of human 15-hydroxyprostaglandin dehydrogenase (HPGD). P15428. purified HPGD, NADH fluorescence kinetic, PGE2 substrate. Potency, µM, usual class: inhibitors. 150,000 compounds, 4.3% hits. AID 894
Target sequence (P15428 whole entry, looked up): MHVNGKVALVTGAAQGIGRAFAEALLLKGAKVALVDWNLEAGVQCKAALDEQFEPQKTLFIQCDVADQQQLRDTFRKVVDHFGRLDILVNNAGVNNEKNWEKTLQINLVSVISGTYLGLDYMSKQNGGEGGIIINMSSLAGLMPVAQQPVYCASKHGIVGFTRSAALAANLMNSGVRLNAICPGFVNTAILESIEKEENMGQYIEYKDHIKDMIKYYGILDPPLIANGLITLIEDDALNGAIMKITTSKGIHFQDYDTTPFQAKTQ
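NADH formation kinetics: reaction with 30 uM PGE2 and 1 mM NAD+ (final), 20 nM enzyme, Tris-HCl pH 8 with Tween 20, after 15 min compound preincubation at room temperature. Fluorescence change, last versus first of five reads.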
PNC assembly inh: perinucleolar compartment assembly inhibition | PC3M PTB-GFP, PNC prevalence imaging, 16 h; stronger effect = lower value | activity change (PNC), negative = inhibition, % at 10 µM | 140,000 compounds, 3.1% hits | AID 2417;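 active = readout at or below -70, meaning at least 70% loss of cells showing the perinucleolar compartment, a nuclear body marking cancer cells; inconclusive = readout between -30 and a set limit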
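Compounds are pinned in duplicate onto adhered PC3M cells stably expressing GFP-tagged PTB and incubated 16 h at 37 C. Cells are then fixed, nuclei stained with Hoechst, and PNC-positive cells counted.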
Numbers stand for hits; 0 = inactive; ? = inconclusive; - = no result given; [ ] = dose if it differs, or a comment. The list is not random: actives were taken first. Their share in the collection is about 11%. Unless noted, calls come from the whole dose curve; as a rule, active = well fitted inhibition curve with a large enough effect (not every such curve was filed as active); inconclusive = small, poorly fitted or top-dose-only effect, or another doubt; inactive = no such curve, though single readings can be large or run the other way.

SMILES	ALDH1A1 inh	HPGD block	PNC assembly inh
CCc1c(C)sc(NC(=O)OC)c1C(N)=O	0	0	0
CN(Cc1ccco1)c1ccnc(-c2cccc(NS(C)(=O)=O)c2)n1	0	0	-
OCCC1CN(Cc2cccn2-c2ccccn2)CCN1C1CCCCC1 (stereo unspecified)	0	-	-
CN1C(=O)c2ccccc2C(C(=O)O)C1c1cn(C)c2ccccc12 (stereo unspecified)	0	0	0
COc1ccc(OCC(=O)NNC(=O)c2cccc(S(=O)(=O)N(C)C)c2)cc1	0	0	0
CCCCC1CCC(C(=O)N2CCOCC2)CC1 (stereo unspecified)	0	16µM	0
CC1(C)CC(=O)C(C=Nc2ccc3cn[nH]c3c2)=C(O)C1	14.1µM	0	0
CN(Cc1cn(C)c2ccccc12)C(=S)Nc1cc(F)cc(F)c1	0	0	0
O=C(NCc1cccnc1)c1cc(S(=O)(=O)N2CCCCC2)ccc1Cl	20µM	0	0
CCCCS(=O)(=O)N1C2=NC(C(=O)OC)=C(C(=O)OC)[C@@H]3Nc4ccccc4[C@]23C[C@H]1C(=O)OC	0[13.5 µM]	0	-
CC1CC(C)CN(C(=O)CCc2ccccc2)C1 (stereo unspecified)	0	-	-
COc1cc(CC(=O)OCn2nnc3ccccc3c2=O)cc(OC)c1OC	0	-	-
O=Nc1c(-c2c(O)[nH]c3cc(Br)ccc23)[nH]c2ccccc12	0	0	-
COc1ccccc1N1CCN(CC(O)COc2ccc(S(=O)(=O)N3CCOCC3)cc2)CC1 (stereo unspecified)	0	0	?
CCOC(=O)C[n+]1c(C)ccc2c1CCC2	0	0	?
Fc1ccccc1CSc1nc2ncccc2[nH]1	22µM	18µM	0
COc1cccc(CNC(=S)NC2CC2)c1	0	-	-
CCOc1ccc(S(=O)(=O)Nc2ccc(S(=O)(=O)N3CCOCC3)cc2)cc1	?	0	?
Cc1csc(NC(=O)CSc2nnc(-c3ccc(S(=O)(=O)N4CCCC4)cc3)o2)n1	0	0	0
O=C=Nc1ccc(Cc2ccc(N=C=O)cc2)cc1	0	0	-
CN(C1CCCCC1)S(=O)(=O)c1ccc(NC(=S)NC(=O)c2cccs2)cc1	22µM	0	0
CCOCCCN(Cc1ccco1)C(=O)c1cc2c(=O)[nH]c3ccc(C)cc3c2s1	?	0	-85
C=CCOC(=O)c1sc(NC(=O)c2ccc(OC)cc2)nc1C	0	-	-
Cc1cc(C)nc(Sc2ccc(C=O)cc2[N+](=O)[O-])n1	7.08µM	-	-
Cc1ccc(CNC(=O)CCCOc2cc(=O)n(C)c3ccccc23)o1	20µM	0	0
SMILES	ALDH1A1 inh	HPGD block	PNC assembly inh
COc1cccc(/C=N/N2C(=O)CSC2=S)c1O	7.08µM	25.1µM	?
COc1ccc(-c2nnc(SCC(=O)NC(=O)NCc3ccccc3)o2)cc1	0	0	0
O=C(NCc1ccco1)C1CCN(C(=O)c2cc3sccc3n2Cc2ccc(F)cc2)CC1	4.47µM	0	?
CCOC(=O)C1=C(N)Oc2c(oc(CO)cc2=O)C1c1ccccc1 (stereo unspecified)	0	-	-
O=[N+]([O-])c1cccc(S(=O)(=O)c2cccc([N+](=O)[O-])c2)c1	0	-	-
Cc1ccccc1NS(=O)(=O)c1ccc(NC(=O)CSCc2ccc(Br)cc2)cc1	0	0	-99
COc1cc(CC(=O)OCC(=O)Nc2cccc([N+](=O)[O-])c2)cc(OC)c1OC	0	0	?
COc1ccc(-c2sc(NC(=O)c3ccc(C)cc3)nc2-c2ccc([N+](=O)[O-])cc2)cc1	0	0	0
COc1ccc(NC(=O)COC(=O)CCCOc2ccc(Cl)cc2Cl)cc1Cl	0	28.2µM	0
Cc1cc(C)c2c(CC(=O)N(CCC#N)Cc3cccnc3)coc2c1	0	0	0
O=C(COC(=O)Cn1cnc2ccccc21)NCCC1=CCCCC1	?	0	?
Cc1c(Br)c([N+](=O)[O-])nn1CC(=O)Nc1sc2c(c1C(=O)OC(C)C)CCCC2	0	0	0
O=C(CNC(=O)c1ccco1)OCc1cccc(Cl)c1	0	0	0
CCOC(=O)CCN1C(=O)[C@H]2[C@H]3[C@H](O)[C@H](O)C/C(=N/OCC(C)C)[C@H]3CC[C@@H]2C1=O	0[13.5 µM]	-	-
COC(=O)c1c(NC(=O)c2ccccc2N(C)S(=O)(=O)c2ccccc2)sc2c1CCCC2	?	?	-108
O=C(NCc1ccco1)/C(=C\c1ccco1)NC(=O)c1ccc(Br)o1	28µM	?	0
Cc1c(C(=O)N/N=C/C(C)C)[nH]c2ccc([N+](=O)[O-])cc12	14µM	0	0
CCn1c(C)c(C(C)=O)c(N2CCN(c3ccccn3)CC2)nc1=S	0	0	0
O=C(Nc1ccc(-c2csnn2)cc1)C(Cl)(Cl)Cl	0	-	-
COc1cccc(OC)c1C(=O)Nn1c(-c2cccs2)nc2ccccc2c1=O	0	0	?
CC(=O)N(CN1C(=O)CCC1=O)c1cccc(Cl)c1	0	0	0
O=C(c1ccc(COc2ccc(Cl)cc2)cc1)N1CCCCC1	28µM	-	-
CC(C)(C)c1cc(/C=C(\C#N)C(N)=S)cc(C(C)(C)C)c1O	2.82µM	?	-
CCc1cccc(C)c1NC(=O)C1CCN(C(=O)c2ccc([N+](=O)[O-])cc2)CC1	0	-	-
COC(=O)c1c(NS(C)(=O)=O)sc2c1CCCC2	?	0	0
SMILES	ALDH1A1 inh	HPGD block	PNC assembly inh
O=C(O)c1ccccc1CSc1ccccn1	0	-	-
CCOc1cc(S(=O)(=O)N2CCN(CC)CC2)ccc1Cl	0	0	0
COCCCNC(=O)C1CC(=O)N(Cc2ccc(OC)cc2)C1 (stereo unspecified)	0	0	0
COCCn1c(C)cc(C(=O)COC(=O)c2n[nH]c3ccccc23)c1C	0	0	?
CCN1C(=O)C(O)(CC(=O)c2ccc(-n3cccc3)cc2)c2ccccc21 (stereo unspecified)	0	0	-100.0
CCC(=O)N1CCc2cc(S(=O)(=O)NCCC(=O)N3CC=C(c4ccccc4)CC3)ccc21	?	0	0
COc1ccc(C(C(=O)NC2CCCC2)N(Cc2ccc(C)cc2)C(=O)c2ccn[nH]2)cc1OC (stereo unspecified)	0	0	0
CCN1C(=O)CC(N2CCN(CC(=O)NC(C)C)CC2)C1=O (stereo unspecified)	0	0	0
Cc1ccc(NS(=O)(=O)c2ccc(Br)s2)cc1S(=O)(=O)N1CCOCC1	11µM	-	-
O=C(COC(=O)C1CCCCC1)Nc1ccccc1OC(F)F	0	-	-
Cc1cccc(-c2nnc(SCC#N)n2-c2cccc(Cl)c2)c1	?	0	0
O=C(CCCCN1CCCCC1)c1ccc2c(c1)Cc1ccccc1-2	0	-	-
COC(=O)c1ccc(-c2ccc(/C=N/N3C(=O)C4C5C=CC(CC5)C4C3=O)o2)cc1 (stereo unspecified)	0	-	-
Cc1nnc(-c2cnn(-c3ccccc3)c2N)n1Cc1ccc(F)cc1	0	?	0
COc1cccc(N=CC2=C(O)CC(C)(C)CC2=O)c1	8.91µM	0	-113.4
Cc1cc(C)c2c(N)c(C(=O)Nc3ncc(C)s3)sc2n1	?	?	0
Cc1cc2c(c(=O)o1)C1(C(=O)N(C)c3ccccc31)C(C#N)=C(N)O2 (stereo unspecified)	0	0	0
